Measured values published in PubChem BioAssay (NCATS).
Results filed as inconclusive are left out. A call without a number means that no potency is given here. The source made the active and inactive calls. Calls come from the whole dose curve; as a rule, active = well fitted cell-killing curve with a large enough effect; inconclusive = small, poorly fitted or top-dose-only effect, or effect the other way; inactive = no such curve, though single readings can be large or run the other way.

Test: Quantitative High-Throughput drug screen in 47 multiple myeloma cell lines against the NCATS MIPE library collection: OCIMY1_PLB cell viability assay (AID 1918979); note: nearly all actives have a fitted effect of over 35% in size
Settings: OCI-MY1 myeloma viability, CellTiter-Glo ATP, 48 h; series mostly up to 45.8 µM
From the text: PI: Beverly A. Mock Ph.D.
Laboratory of Cancer Biology and Genetics,
Center for Cancer Research, National Cancer Institute,
National Institute of Health, Bethesda, Maryland
Drug resistance and disease progression are common in multiple myeloma (MM) patients, underscoring the need for new therapeutic combinations. […] We hypothesized that effective combinations would reduce MYC expression and enhance p16 activity. […] These preclinical data identify potentially useful drug combinations for evaluation in drug-resistant MM and reveal potential mechanisms of combined drug sensitivity.
Described herein is the primary MIPE qHTS used to cherrypick compounds. Validated compounds were then further tested for potential synergistic activiy.
[1] Peat TJ, Gaikwad SM, Dubois W, Gyabaah-Kessie N, Zhang S, Gorjifard S, Phyo Z, Andres M, Hughitt VK, Simpson RM, Miller MA, Girvin AT, Taylor A, Williams D, D'Antonio N, Zhang Y, Rajagopalan A, Flietner E, Wilson K, Zhang X, Shinn P, Klumpp-Thomas C, McKnight C, Itkin Z, Chen L, Kazandijian D, Zhang J, Michalowski AM, Simmons JK, Keats J, Thomas CJ, Mock BA. Drug combinations identified by high-throughput screening promote cell cycle transition and upregulate Smad pathways in myeloma. Cancer Lett. 2023 Aug 1;568:216284. doi: 10.1016/j.canlet.2023.216284. Epub 2023 Jun 24. PMID: 37356470; PMCID: PMC10408729.
SEQUENCE No. (e.g., 1, 2, 3, etc.); […] (e.g., Cells, Incubation, Reagent, etc.); VALUE and DESCRIPTION.
1; Cells; 5 uL; white, solid bottom 1536-well Greiner assay plate.
2; Compounds; 23 nL; Kalypsis pin tool (Wako USA) equipped with a 1536-well pin head to transfer to the assay plates.
3; Incubation; 48 hours; 37C incubation.
4; Reagent;5uL; CellTiter Glo (Promega).
5; Detector; 425V; Luminescence; Viewlux PerkinElmer.
NOTES (numbers refer to Sequence numbers above)
1. The cell-based screening methods employed in this study were like those previously published. Briefly, the corresponding myeloma cell lines were screened in 1,536-well plates with 500 cells, 5-uL per well for inhibition of cell viability (assessed by measuring ATP levels with CellTiterGlo).
2. NCATS MIPE 4.0 library of approved and investigational drugs were added using the Kalypsis pin tool. Wells treated with DMSO only for 100% viability and media only for 0% viability were used as controls.
3. The assay plates were covered and incubated for 48 hours in a 37C, 5% CO2 incubator with controlled humidity.
4. After 48 hours, CellTilter-GloTM luminescent substrate mix (Promega) reagent was added to the assay plate and plates we incubated for 5 min at room temperature.
5. Signal was measured as median relative luminescence units on a ViewLux (PerkinElmer) multiplate reader.
[1] Heske CM, Davis MI, Baumgart JT, Wilson K, Gormally MV, Chen L, Zhang X, Ceribelli M, Duveau DY, Guha R, Ferrer M, Arnaldez FI, Ji J, Tran HL, Zhang Y, Mendoza A, Helman LJ, Thomas CJ. Matrix Screen Identifies Synergistic Combination of PARP Inhibitors and Nicotinamide Phosphoribosyltransferase (NAMPT) Inhibitors in Ewing Sarcoma. Clin Cancer Res. 2017 Dec 1;23(23):7301-7311. doi: 10.1158/1078-0432.CCR-17-1121. Epub 2017 Sep 12. PMID: 28899971; PMCID: PMC6636827.
Potency is the fitted concentration of half-maximal effect.

Row | SMILES | Potency
1 | CN(C)CCc1c[nH]c2ccc(CS(=O)(=O)N3CCCC3)cc12 | inactive
2 | O=NN(CCCl)C(=O)NC1CCCCC1 | inactive
3 | O=S(=O)(c1cccc2cnccc12)N1CCCNCC1 | inactive
4 | Cn1c(=O)c2c(ncn2CC(O)CO)n(C)c1=O (stereo not given) | inactive
5 | O=c1cc(O)c(Cl)c[nH]1 | inactive
6 | CCC(=O)O[C@]1(C(=O)CCl)[C@@H](C)C[C@H]2[C@@H]3CCC4=CC(=O)C=C[C@]4(C)[C@@]3(F)[C@@H](O)C[C@@]21C | inactive
7 | CNS(=O)(=O)Cc1ccc2[nH]cc(CCN(C)C)c2c1 | inactive
8 | CCN(CC)CC#CCOC(=O)C(O)(c1ccccc1)C1CCCCC1 (stereo not given) | inactive
9 | Oc1c(Cl)cc(Cl)c2cccnc12 | 18.7 µM (active)
10 | OCc1ccc(-c2nn(Cc3ccccc3)c3ccccc23)o1 | inactive
11 | CC(C)(C)C(=O)OCOP(=O)(COCCn1cnc2c(N)ncnc21)OCOC(=O)C(C)(C)C | 11.8 µM (active)
12 | CC[C@H](C)C(=O)O[C@H]1C[C@@H](C)C=C2C=C[C@H](C)[C@H](CC[C@@H]3C[C@@H](O)CC(=O)O3)[C@H]21 | inactive
13 | NS(=O)(=O)c1cc2c(cc1Cl)NC(C(Cl)Cl)NS2(=O)=O (stereo not given) | inactive
14 | NC(=O)c1cccc(N)c1 | inactive
15 | Cc1ncc([N+](=O)[O-])n1CCO | inactive
16 | Cc1nnc(C(=O)NC(C)(C)c2nc(C(=O)NCc3ccc(F)cc3)c(O)c(=O)n2C)o1 | inactive
17 | CC(C)C[C@H](NC(=O)[C@H](CCc1ccccc1)NC(=O)CN1CCOCC1)C(=O)N[C@@H](Cc1ccccc1)C(=O)N[C@@H](CC(C)C)C(=O)[C@@]1(C)CO1 | 0.0093 µM (active)
18 | CO[C@@H]1[C@@H](OC(N)=O)[C@@H](O)[C@H](Oc2ccc3c(O)c(NC(=O)c4ccc(O)c(CC=C(C)C)c4)c(=O)oc3c2C)OC1(C)C | inactive
19 | COc1cc([C@@H]2c3cc4c(cc3[C@H](O)[C@H]3COC(=O)[C@H]23)OCO4)cc(OC)c1OC | inactive
20 | CS(=O)(=O)c1ccc([C@@H](O)[C@@H](CO)NC(=O)C(Cl)Cl)cc1 | inactive

Row | SMILES | Potency
21 | CC(C)Cn1cnc2c(N)nc3ccccc3c21 | inactive
22 | CNCC[C@H](Oc1cccc2ccccc12)c1cccs1 | 18.7 µM (active)
23 | C1CCC(C(CC2CCCCN2)C2CCCCC2)CC1 (stereo not given) | 29.6 µM (active)
24 | Cc1ccnc2c1NC(=O)c1cccnc1N2C1CC1 | inactive
25 | NCCCC(O)(P(=O)(O)O)P(=O)(O)O | inactive
26 | O=C(O)c1cn(C2CC2)c2cc(N3CCNCC3)c(F)cc2c1=O | inactive
27 | COc1ccc2c(c1)c(CC(=O)OCC(=O)O)c(C)n2C(=O)c1ccc(Cl)cc1 | inactive
28 | CCCc1cc(C(N)=S)ccn1 | inactive
29 | CN1CCN(c2c(F)cc3c(=O)c(C(=O)O)cn4c3c2OCN4C)CC1 | inactive
30 | Cc1noc(NS(=O)(=O)c2ccc(N)cc2)c1C | inactive
31 | COc1ccc(C(=O)CC(=O)c2ccc(C(C)(C)C)cc2)cc1 | inactive
32 | CCN(C)C(=O)Oc1cccc([C@H](C)N(C)C)c1 | inactive
33 | S=P(N1CC1)(N1CC1)N1CC1 | inactive
34 | NNC(=O)c1ccncc1 | inactive
35 | O=c1oc2c(O)c(O)cc3c(=O)oc4c(O)c(O)cc1c4c23 | inactive
36 | CCOC(=O)[C@H](CCc1ccccc1)N[C@H]1CS[C@H](c2cccs2)CN(CC(=O)O)C1=O | inactive
37 | CC(=O)Oc1ccccc1C(=O)Nc1ncc([N+](=O)[O-])s1 | 42.9 µM (active)
38 | CN(C)c1ccc(C(=C2C=CC(=[N+](C)C)C=C2)c2ccc(N(C)C)cc2)cc1 | 2.09 µM (active)
39 | Nc1nc(N)c2nc(CNc3ccc(C(=O)NC(CCC(=O)O)C(=O)O)cc3)cnc2n1 (stereo not given) | inactive
40 | CCOC(=O)c1ccc(C#Cc2ccc3c(c2)C(C)(C)CCS3)nc1 | inactive
